Compound activity: PubChem BioAssay, National Center for Advancing Translational Sciences (NCATS)
TRPV1 PAM: human TRPV1 potentiation. Q8NER1. 320,000 compounds, 0.02% hits. AID 540277. TRPV1-expressing cells, Fluo-8 calcium influx, capsaicin EC20 potentiation. potentiation, % at 8.33 µM; in the data active = potentiation above about 80%; inconclusive = between about 30% and that limit; also: 0% is about no effect
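TRPV1-expressing cells were cultured overnight at 35.5C and loaded with Fluo-8 calcium dye for 40 to 90 min at room temperature. After a 10 s baseline, compound was added and calcium influx was read kinetically for 3 min (ex 480/em 520 nm).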
hERG WT inh: blocks the wildtype human KCNH2 potassium channel. U2OS, BacMam KCNH2, thallium flux FluxOr; hits give low values. activity change, % at 1.84 µM. 340,000 compounds, 0.37% hits. AID 720551;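 active = maximum activity change below -70%; inconclusive = maximum activity change between -70% and -50%; inactive = maximum activity change above -50%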; also: % is scaled to controls: 0 for no effect and ±100 for the full control effect
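U2OS cells were transduced with wild-type KCNH2 virus (2.03 x 10^8 / mL) for 4 h at room temperature, then cultured overnight at 37 C. Thallium flux was read with FluxOr dye. Rate constants were normalized to DMSO controls.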
KCNH2 3.1 inh: inhibitors of human KCNH2 3.1 potassium channel isoform; U2OS KCNH2 3.1, thallium flux FluxOr; hits give low values; activity change, % (tested at about 1.8 µM); 340,000 compounds, 0.95% hits;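 active = maximum activity change below -70%; inconclusive = maximum activity change from -70% to -50%; inactive = maximum activity change above -50%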;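 also: thallium influx rate constant from kinetic fluorescence after stimulation buffer; % is scaled to controls: 0 for no effect and ±100 for the full control effect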
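Thallium flux read-out: FluxOr dye with Red40 quencher in HBSS/HEPES, 45 min at RT. Rate constants from kinetic reads were normalized to positive and negative DMSO controls. Cells: U2OS virally expressing the 3.1 isoform.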
TRPV1 ag: activates the human vanilloid receptor TRPV1. Q8NER1. TRPV1-expressing cells, Fluo-8 calcium influx, agonist mode. activation, % at 8.33 µM. 320,000 compounds, 0.19% hits. AID 540275; in the data active = activation above about 80%; inconclusive = between about 30% and that limit; also: 0% is about no effect
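TRPV1-expressing cells were cultured overnight at 35.5C and loaded with Fluo-8 calcium dye for 40 to 90 min at room temperature. After a 10 s baseline, compound was added and calcium influx was read kinetically for 3 min (ex 480/em 520 nm).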
* hit, by the source's call; u = inconclusive; x = no result shown. A selection: hits, their analogues and other compounds. The true share with any hit is near 1.3%.

SMILES	TRPV1 PAM	hERG WT inh	KCNH2 3.1 inh	TRPV1 ag
CC(=O)NCCN1C(=O)C2C3c4ccccc4C(c4ccccc43)C2C1=O (stereo unspecified)	5	-10	-9	0
Cc1ccc(S(=O)(=O)N2CCOCC2)cc1C(=O)Nc1ccc2c(c1)CCC2	-25	5	-3	83*
COc1ccccc1N1CCCSC1=Nc1ccccc1	x	11	7	x
Cc1ccc(N2CCN(C(=O)Nc3cccc([N+](=O)[O-])c3)CC2C)cc1 (stereo unspecified)	1	-77*	-74*	83*
Cc1ccc(C(=O)C(C)OC(=O)Cn2[nH]c(=O)c3ccccc3c2=O)cc1 (stereo unspecified)	-3	14	27	-3
CS(=O)(=O)c1ccc(Cl)c(NC(=O)CSc2nc3ccccc3c(=O)n2Cc2ccco2)c1	-1	-13	-98*	2
Cc1ccc(/C(N)=N/OC(=O)c2cccs2)cc1	4	-176*	-185*	5
Cc1noc(C)c1S(=O)(=O)N(C)C[C@H]1Oc2c(NC(=O)Nc3ccccc3)cccc2C(=O)N([C@H](C)CO)C[C@@H]1C	x	-124*	10	x
COc1ccc(CNC(=O)CN(C)Cc2ccc(SC)cc2)cc1	3	-9	-78*	u
Cc1ccccc1S(=O)(=O)N(C)C[C@@H]1OCc2ccccc2-c2c(n(C)c3ccccc23)C(=O)N([C@H](C)CO)C[C@@H]1C	x	-5	-10	x
O=C(Nc1ccccc1N1CCOCC1)c1ccc2ccccc2c1	-5	-7	-5	24
Cc1onc(-c2c(F)cccc2Cl)c1C(=O)NNC(=O)C1CCN(Cc2ccccc2)CC1	21	22	-102*	-1
O=C(c1ccco1)N1CCN(Cc2cc(=O)oc3cc(O)ccc23)CC1	u	8	-33	-1
CC(C)c1ccc(CN2CCSCC2)cc1	-30	1	8	11
CC1CCCCC1NC(=O)c1cccc(S(=O)(=O)N2CCN(Cc3ccccc3)CC2)c1 (stereo unspecified)	-9	-21	3	26
COc1ccccc1-c1c(C)nn2c(N3CCOCC3)cc(C)nc12	-12	-10	-5	3
Cc1ccc(S(=O)(=O)Cc2ccc(C(=O)NCCc3ccccc3)o2)cc1	-27	0	11	81*
CCCOc1ccccc1Cn1c(=O)oc2ccccc21	-11	-4	1	6
Cc1ccccc1COc1ccc(/C=N/NC(=O)c2nnn(-c3nonc3N)c2CN2CCC(C)CC2)cc1	-2	-5	u	4
CC(C)C[C@H]1CN=C(N(C)C)N1CCc1cccc(F)c1	x	9	-107*	x
CCCn1c(N2CCN(C(=O)Nc3ccc(Cl)cc3)CC2)nc2ccccc21	3	16	-3	81*
CCOc1ccc(C(=O)Nc2cccc(-c3cc4ccccc4oc3=O)c2)cc1[N+](=O)[O-]	4	u	-93*	-3
CCC(c1ccccc1)c1nnc(NC(=O)c2ccco2)s1 (stereo unspecified)	8	0	-117*	0
Cc1cccc(OCc2nnc(SC(C)C(=O)O)n2-c2ccccc2)c1 (stereo unspecified)	-12	3	-1	-1
O=C1c2[nH]nc(-c3ccccc3O)c2C(c2cccc(Cl)c2)N1CC1CCCO1 (stereo unspecified)	-2	-137*	-191*	11
SMILES	TRPV1 PAM	hERG WT inh	KCNH2 3.1 inh	TRPV1 ag
COc1cc(NC(=O)C[n+]2ccc(C(=O)c3ccccc3)cc2)cc(OC)c1	x	0	-18	x
O=C(Nc1ccc(C(=O)O)cc1)/C(=C\c1ccc2c(c1)OCO2)NC(=O)c1ccccc1Cl	x	2	u	x
O=C(CCN1C(=O)/C(=C/c2ccccc2F)SC1=S)Nc1cccnc1	-15	-34	-107*	u
CN1CCC(C(=O)C(=O)O)C1=O (stereo unspecified)	x	-17	4	x
COc1ccc(C(=O)CCN2CCN(c3ccc(OC)cc3)CC2)cc1	-9	15	-71*	8
CCc1ccc(CN2CCCC(C(=O)N3CCCCC3)C2)cc1 (stereo unspecified)	-13	23	-10	26
C#CCCOC(=O)N1C2=NC(C(=O)OC)=C(C(=O)OC)[C@@H]3N(Cc4ccccc4)c4ccccc4[C@]23C[C@H]1C(=O)OC	-28	-3	-136*	6
CCCCc1nc2cc(C(=O)N3CCC(OC)CC3)ccc2o1	4	1	6	15
O=S(=O)(Nc1nccs1)c1ccc(NS(=O)(=O)c2c(F)cc(F)c(Cl)c2F)cc1	x	-105*	-3	x
CCOc1ccc(C(=O)Nc2cccc(-c3nc4ccccc4[nH]3)c2C)cc1[N+](=O)[O-]	-16	-6	-78*	0
Cc1ccc(-c2csc3nc(SCC(=O)N(C)C)n(Cc4ccccc4)c(=O)c23)cc1	8	1	-74*	u
CC1(c2ccc(Cl)cc2)NC(=O)N(CC(=O)Nc2cccnc2Cl)C1=O (stereo unspecified)	5	-5	-8	-3
CC(C(O)c1ccc(O)cc1)N1CCC(Cc2ccccc2)CC1 (stereo unspecified)	2	53	-88*	-1
Cc1cc(C)c(CN2CCC(CO)(CCOc3ccccc3)CC2)cc1C	-2	-35	-111*	3
CN(C)c1ccc(C(CNS(=O)(=O)c2ccc3ccccc3c2)N2CCOCC2)cc1 (stereo unspecified)	0	-2	4	8
COc1ccc(N2C(=O)c3ccc(C(=O)OC(C)C)cc3C2=O)cc1	-1	-10	9	-7
Cc1nc(N/N=C/c2cccnc2)cc(N2CCOCC2)n1	x	2	-10	x
CCCN(CCC)CCNC(=O)CCC(=O)Nc1ccc2nc(N3CCOCC3)cc(C)c2c1	4	3	-174*	3
COCC(=O)Nc1ccc(Nc2ccccc2)cc1	u	-3	-2	16
CC(=O)Oc1ccc(C(=O)Nc2ccc(C3(C#N)CCCC3)cc2)cc1	86*	-17	-7	0
CCN1C(=O)[C@H]2[C@@H](c3ccc(-c4ccc5c(c4)OCO5)c(OC)c3)N[C@@](CC(C)C)(C(=O)OC)[C@H]2C1=O	6	0	-1	8
CCOC(=O)c1c(-c2ccc(C)cc2)csc1NC(=O)c1cc2ccccc2oc1=O	2	0	-122*	1
COc1cccc(CN2CCC(n3nccc3NC(=O)CCCc3ccccc3)CC2)c1O	-21	-5	-40	12
CC1CC(C)CN(CCCNC(=O)c2ccc3c(c2)N(Cc2ccccc2)C(=O)c2ccccc2S3=O)C1 (stereo unspecified)	8	24	-32	-11
O=C(COC(=O)/C=C/c1ccc([N+](=O)[O-])cc1)NC(c1ccccc1)c1ccccc1	2	-133*	-11	-7
CCc1ccc(NC(=O)CNCc2ccc(OC)c(OC)c2)cc1	-17	7	8	85*
O=C(Nc1ccccc1SCC1CSc2nc3ccccc3c(=O)n21)c1ccccc1 (stereo unspecified)	u	1	-15	0
CSCc1nc2scc(-c3ccccc3)c2c(=O)[nH]1	0	1	-92*	4
CCN1CCN(c2ccc(NC(=O)c3cc(OC)c(OC)c(OC)c3)cc2)CC1	-3	-5	5	1
COC(=O)C1=CN(c2ccc(F)cc2)C=C(C(=O)OC)C1c1ccc([N+](=O)[O-])cc1	-4	-8	u	-2
